# Shown are actives, neighbours in structure and some others; about 19% of the full set was active somewhere.
# HT1080 IDH1KD tx = qHTS for induction of synthetic lethality in tumor cells producing 2HG: qHTS for the HT-1080-IDH1KD cell line; HT-1080 IDH1 knockdown viability, ATP luminescence, 48 h; Potency, µM (series often up to 46.1 µM), for inactives: at the top dose activity, negative = toxicity, hits mostly cytotoxic; actives 2% (n = 360,000);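 also: potency is read from the fitted curve at half-maximal effect; 0% = DMSO wells and -100% = cell-free medium wells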
#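 In this qHTS, HT-1080 cells depleted of IDH1 are exposed for 48 h at 37 °C to compound titrations. Toxicity is scored from CellTiter-Glo luminescence, with DMSO as full viability and medium alone as none.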
# HT1080NT lethal = qHTS for induction of synthetic lethality in tumor cells producing 2HG: qHTS for the HT-1080-NT fibrosarcoma cell line; HT-1080-NT fibrosarcoma viability, CellTiter-Glo ATP luminescence, 48 h; Potency, µM (titrated, usually from 46.1 µM), for inactives: at the highest dose activity, negative = less viability, most hits filed as cytotoxic; actives 1.6% (n = 360,000);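 also: NT is the 2HG producing partner of a matched IDH1 knockdown line; potency is read from the fitted curve at half-maximal effect; 0% = DMSO-treated cells and -100% = media-only wells without cells; nearly all actives have a fitted effect of over 55% in size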
#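 HT-1080-NT fibrosarcoma cells (2HG-overproducing), 750 cells/well in RPMI with 5% FBS, dosed after 2 h and incubated 48 h at 37C. CellTiter-Glo luminescence normalized to DMSO and no-cell wells; concentration-response curves fitted and classed.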
# IL1B secr inh = qHTS for Inhibitors of Inflammasome Signaling: IL-1-beta AlphaLISA Primary Screen | AID 743279, 2014 | activity change, % at 57.5 µM | actives 4.7% (n = 360,000) | THP-1 LPS/ATP IL-1B secretion, AlphaLISA, 16 h; stronger effect = lower value; in the data active = activity change below about -50%; inconclusive = mostly about -30% to -49%
#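 THP-1 cells pretreated 1 hr with compounds (up to 57.5 uM final), then stimulated with LPS (250 ng/mL final) plus ATP (1.25 mM final); secreted IL-1B measured by AlphaLISA after 16 hr, decreased signal indicating inhibition.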
# ELG1 repair inh = qHTS screen for small molecules that inhibit ELG1-dependent DNA repair in human embryonic kidney (HEK293T) cells expressing luciferase-tagged ELG1; HEK293T ELG1-luciferase reporter, luminescence, 16 h; DNA damage induced by 5-fluorouridine; Potency, µM (doses to about 46.1 µM), for inactives: top-dose activity change, negative = inhibition, hits mostly inhibitors; actives 2.3% (n = 330,000); also: potency is read from the fitted curve at half-maximal effect; nearly all actives have a fitted effect of over 55% in size
#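 Step one: seed 2,000 cells per well. Step two: pin-transfer compound or DMSO alongside 5-fluorouridine. Step three: incubate 16 hr, 37 °C, 5% CO2. Step four: add ONE-Glo, wait 30 min, read luminescence.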
# TDP1 cell noCPT = qHTS for Inhibitors of human tyrosyl-DNA phosphodiesterase 1 (TDP1): qHTS in cells in absence of CPT. DT40 Tdp1-/- hTDP1 cells, no CPT, ATP luminescence, 48 h. Potency, µM (series often up to 46.2 µM), for inactives: top-dose activity change, negative = growth inhibition, hits mostly inhibitors. actives 15% (n = 420,000); also: potency is read from the fitted curve at half-maximal effect; nearly all actives have a fitted effect of over 55% in size
#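 Chicken DT40 Tdp1-/- cells complemented with human TDP1, screened without camptothecin (DMSO vehicle only), 400 cells/well. Compounds pin-transferred, cells incubated at 37 °C for at least 48 hr. Growth read as ATP-dependent luminescence (CellTiter-Glo, 30 min at RT).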
# TDP1 cell CPT = qHTS for Inhibitors of human tyrosyl-DNA phosphodiesterase 1 (TDP1): qHTS in cells in presence of CPT | chicken DT40 Tdp1-/-;hTDP1 cells + 20 nM CPT, ATP luminescence, 48 h | Potency, µM (titrated, usually from 46.2 µM), without a hit: at the highest dose activity change, negative = growth inhibition, most hits filed as inhibitors | actives 12% (n = 420,000); also: potency is read from the fitted curve at half-maximal effect; nearly all actives have a fitted effect of over 55% in size
#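 Chicken DT40 Tdp1-/- cells stably complemented with human TDP1 were seeded at 400 cells/well in medium containing 20 nM camptothecin, exposed to pin-transferred compounds, and grown at 37 °C for at least 48 hr. Viability was read as ATP luminescence.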
# * hit, by the source's call; ? = inconclusive; nt = not tested or not shown; [ ] = remark or other dose. Unless noted, calls follow the shape of the dose curve; as a rule, active = well fitted curve in the direction sought with a large enough effect; inconclusive = small, poorly fitted or top-dose-only effect, or another doubt; inactive = no such curve, though single readings can be large; an effect the other way counts as inactive or inconclusive. Unless noted, % is scaled to controls: 0 for no effect and ±100 for the full control effect.
SMILES,HT1080 IDH1KD tx,HT1080NT lethal,IL1B secr inh,ELG1 repair inh,TDP1 cell noCPT,TDP1 cell CPT
CCCC1CCC(c2ccc(C(=O)NN)cc2)CC1 (centres undefined),-19%,-24%,26,?,29µM*,29µM*
Cc1ccc(CSCCC(=O)N2CCN(c3ccc(F)cc3)CC2)cc1,nt,nt,nt,nt,-21%,-9%
Cc1nc(N2CCN(c3ccccn3)CC2)c2c(C)c(C(=O)Nc3c(F)cc(F)cc3Br)sc2n1,0%,-2%,-24,23µM*,13µM*,16µM*
C=C1C(=O)OC2C1CC/C(C)=C/CCC1(C)OC21 (centres undefined),nt,nt,nt,nt,2.9µM*,2.3µM*
CC1(C)CC(=O)C=C(NCCO)C1,3%,7%,17,16%,-23%,-7%
COC(=O)c1[nH]nc(-c2ccccc2)c1-c1ccccc1,-7%,-13%,0,nt,?,3%
Cc1ccccc1C(=O)NC(C)c1nnc2n1CCN(Cc1ccc(F)cc1)CC2 (centres undefined),nt,nt,nt,nt,-1%,16%[9.04 µM]
CC(C)C[C@H]1CNC(=S)N1C[C@H]1CCCN1C[C@H](Cc1ccc(O)cc1)N1C[C@H](CC(C)C)N(CC2CCCCCC2)C1=S,?,?,?,nt,21µM*,16µM*
N#C/C(=C(/O)CN1CCN(c2ccccc2F)CC1)c1nc(-c2ccc(Cl)cc2)cs1,0%,0%,-11,-21%,?,21µM*
CCNC(=S)NNC(=O)c1cc(-c2cccc(C)c2)nc2ccccc12,6.3µM*,?,-11,?,7.3µM*,21µM*
NC(=O)N/N=C1\c2ccccc2-c2c(C(N)=O)cccc21,-15%,?,-1,3%,-4%,-53%
COc1nnc(-c2ccc(N3CCCCC3)c(NC(C)=O)c2)c2ccccc12,5%,3%,?,-19%,18µM*,?
CCc1ccc(-c2cc(C(=O)Nc3c(C)n(C)n(-c4ccccc4)c3=O)c3ccccc3n2)s1,?,-20%,-28,?,16µM*,?
CCN1CCN(Cc2c(O)ccc3c(=O)c(Oc4ccccc4C(C)C)c(C(F)(F)F)oc23)CC1,nt,nt,nt,nt,-1%,-6%
O=S(=O)(Nc1nc2ccccc2s1)c1cnc(Cl)c(Br)c1,2%,-13%,15,?,?,23µM*
COc1ccc(-c2noc(CCC(N)=O)n2)cc1OC,-3%,-9%,-11,?,-3%,?
Cc1cccc(Nc2ncnc3onc(-c4ccc(Cl)cc4)c23)c1C,nt,nt,nt,nt,-24%,-1%
COCCNC(=O)/C(C#N)=C/c1cccc(/C=C(\C#N)C(=O)NCCOC)c1,?,?,-99*,21µM*,12µM*,5.8µM*
Cc1cnc(C(=O)OCC(=O)Nc2ccccc2[N+](=O)[O-])cn1,2%,0%,18,0%,-3%,2%
CCCCN1C(=O)c2[nH]nc(-c3ccccc3O)c2C1c1ccc(OCc2ccccc2)c(OC)c1 (centres undefined),nt,nt,nt,nt,21µM*,?
CCc1nc2c(OCC3CCCCC3)cccn2c1N(C)C(=O)c1ccc(OC)cc1,?,?,nt,nt,18µM*,18µM*
CSc1nc(=O)n2cc(C)ccc2n1,9%,18%,0,-9%,-13%,7%
CN1/C(=C\C=C2/SC(=S)NC2=O)C(C)(C)c2ccccc21,-11%,-4%,27,?,5.8µM*,8.2µM*
O=C(NNC(=O)c1csc(N2CCOCC2)n1)c1cccnc1,14%,14%,15,18%,-19%,21%
CN1CCN(C(=O)C2CCN(c3ncnc4c3nc3n4CCCCC3)CC2)CC1,8%,6%,48,8%,-3%,-23%

# Assay outcomes as filed in PubChem BioAssay.
